We go through twelve sequences from paper PMC5700166.

Positions count from the first letter of the chain named.

Holding throughout (assay): protein-binding microarray (PBM); PBM: ~300 nM protein, 6 mM HEPES pH 7.8, 80 mM KCl, 0.5 mM EDTA, 0.5 mM EGTA, 6% glycerol, 35 ng/ul poly-dIdC, 1% milk, 1 h, room temperature; Ap Aiptasia and Nv Nematostella (sea anemones) / Co Capsaspora / Aq Amphimedon (sponge) / Dm Drosophila / Hu human; RHD is the Rel homology domain; high values mean tight binding
Common to all, as to conditions: dsDNA, one strand shown

The target of one assay is T1, GST-Ap-NF-kB RHD (Exaiptasia pallida (Aiptasia), UniProt A0A913YAJ5 2-422).
T1 sequence: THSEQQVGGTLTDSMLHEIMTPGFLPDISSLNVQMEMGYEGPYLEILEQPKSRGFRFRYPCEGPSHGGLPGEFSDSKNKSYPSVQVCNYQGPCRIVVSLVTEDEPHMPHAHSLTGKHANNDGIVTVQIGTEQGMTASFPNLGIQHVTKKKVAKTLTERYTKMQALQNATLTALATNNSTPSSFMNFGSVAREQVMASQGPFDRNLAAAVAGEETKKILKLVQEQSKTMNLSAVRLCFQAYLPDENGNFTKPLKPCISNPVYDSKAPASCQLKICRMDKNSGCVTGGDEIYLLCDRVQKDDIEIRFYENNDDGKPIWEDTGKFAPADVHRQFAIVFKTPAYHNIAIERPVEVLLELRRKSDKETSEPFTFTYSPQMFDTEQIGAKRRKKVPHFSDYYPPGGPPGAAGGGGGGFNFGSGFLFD

Assay [1] addresses T2, GST-Nv-NF-kB (Cys allele) (Nematostella vectensis, UniProt E5G601 2-411).
T2 sequence: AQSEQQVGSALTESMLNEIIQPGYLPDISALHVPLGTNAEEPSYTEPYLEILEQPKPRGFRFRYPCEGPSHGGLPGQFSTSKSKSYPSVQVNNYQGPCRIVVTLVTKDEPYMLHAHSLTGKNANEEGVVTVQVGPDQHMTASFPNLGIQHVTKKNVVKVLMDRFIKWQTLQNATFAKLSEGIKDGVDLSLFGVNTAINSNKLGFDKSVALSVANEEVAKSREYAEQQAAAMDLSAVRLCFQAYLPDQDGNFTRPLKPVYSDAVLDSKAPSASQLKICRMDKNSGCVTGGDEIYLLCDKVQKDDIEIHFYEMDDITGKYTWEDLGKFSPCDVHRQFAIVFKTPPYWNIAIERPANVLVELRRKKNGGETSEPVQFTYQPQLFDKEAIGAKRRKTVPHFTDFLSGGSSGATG

Assay [2] concerns the target T3, GST-Nv-NF-kB (Ser allele) (Nematostella vectensis, UniProt A7UNT2 2-411).
T3 sequence: T2 sequence with Q21R, C66S, S207N, E215Q, V217A, E225K, A268E, D399E

For the next assay, the target named is T4, GST-Co-NF-kB (Capsaspora owczarzaki, UniProt F1ARL5 200-546).
T4 sequence: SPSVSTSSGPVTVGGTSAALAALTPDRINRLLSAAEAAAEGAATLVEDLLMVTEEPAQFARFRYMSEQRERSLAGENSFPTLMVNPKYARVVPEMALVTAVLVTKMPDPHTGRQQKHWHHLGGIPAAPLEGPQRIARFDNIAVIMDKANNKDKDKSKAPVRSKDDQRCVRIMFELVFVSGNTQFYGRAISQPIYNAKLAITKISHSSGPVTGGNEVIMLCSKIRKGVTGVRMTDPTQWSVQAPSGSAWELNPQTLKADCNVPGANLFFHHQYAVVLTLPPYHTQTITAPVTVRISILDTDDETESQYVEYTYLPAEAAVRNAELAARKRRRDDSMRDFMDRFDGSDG

A further assay concerns the target T5, GST-Dm-Relish (Drosophila melanogaster, UniProt Q94527 99-473).
T5 sequence: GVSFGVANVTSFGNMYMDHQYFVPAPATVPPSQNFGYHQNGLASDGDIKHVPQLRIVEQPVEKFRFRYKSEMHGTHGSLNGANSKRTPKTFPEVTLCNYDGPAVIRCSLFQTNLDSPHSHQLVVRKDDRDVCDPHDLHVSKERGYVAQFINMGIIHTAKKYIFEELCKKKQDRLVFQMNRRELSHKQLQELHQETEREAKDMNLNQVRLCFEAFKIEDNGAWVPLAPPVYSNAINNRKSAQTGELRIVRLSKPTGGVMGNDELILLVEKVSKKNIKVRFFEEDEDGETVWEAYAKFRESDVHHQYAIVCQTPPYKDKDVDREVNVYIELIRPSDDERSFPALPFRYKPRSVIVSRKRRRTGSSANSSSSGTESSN

In the next assay the target is T6, GST-Aq-NF-kB (Amphimedon queenslandica, UniProt A9Y5G7 2-389).
T6 sequence: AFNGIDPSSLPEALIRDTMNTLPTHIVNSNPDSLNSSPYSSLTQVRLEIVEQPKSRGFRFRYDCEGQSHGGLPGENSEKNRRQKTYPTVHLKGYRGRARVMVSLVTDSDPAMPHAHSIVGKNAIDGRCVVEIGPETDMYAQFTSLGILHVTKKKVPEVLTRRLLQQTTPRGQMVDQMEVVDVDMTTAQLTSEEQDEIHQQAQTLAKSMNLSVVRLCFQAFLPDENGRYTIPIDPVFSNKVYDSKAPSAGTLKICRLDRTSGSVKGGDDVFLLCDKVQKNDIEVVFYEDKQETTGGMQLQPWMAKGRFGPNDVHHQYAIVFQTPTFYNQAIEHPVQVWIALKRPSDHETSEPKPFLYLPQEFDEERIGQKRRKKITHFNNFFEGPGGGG

A further assay concerns the target GST-Hu-p50 (Homo sapiens, UniProt P19838 7-356).

Chain of GST-Hu-p50 (P19838 7-356): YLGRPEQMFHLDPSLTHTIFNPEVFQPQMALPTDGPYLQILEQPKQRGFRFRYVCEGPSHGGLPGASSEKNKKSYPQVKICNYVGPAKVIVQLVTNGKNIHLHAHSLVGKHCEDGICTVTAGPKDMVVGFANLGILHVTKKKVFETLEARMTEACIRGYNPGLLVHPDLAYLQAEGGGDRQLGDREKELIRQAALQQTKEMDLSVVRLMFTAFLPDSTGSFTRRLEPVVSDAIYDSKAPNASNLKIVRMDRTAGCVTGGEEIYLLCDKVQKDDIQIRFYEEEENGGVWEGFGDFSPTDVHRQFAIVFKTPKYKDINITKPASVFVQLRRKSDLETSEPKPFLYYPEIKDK

For the sequence “CCGATTAACATCAAAGATCCCCCTGATGTTAATCGGGTCTTGATTCGCTTGACGCTGCTG”, the binding signal with GST-Ap-NF-kB RHD amounted to 7.86 z-score; in assay [1] it was 7.46 z-score; in assay [2], 7.79 z-score; with GST-Co-NF-kB, 6.69 z-score; with GST-Dm-Relish, 8.85 z-score; in the assay with GST-Aq-NF-kB it was 6.88 z-score. Also, the binding signal in the assay with GST-Hu-p50 was found to be 6.85 z-score.

Regarding “CCGATTAACATCAGGGATCCCCCTGATGTTAATCGGGTCTTGATTCGCTTGACGCTGCTG”, the binding signal with GST-Ap-NF-kB RHD was found to be 12 z-score; in assay [1] it was 10.2 z-score; in assay [2], 9.22 z-score; with GST-Co-NF-kB, 5.15 z-score; in the assay with GST-Dm-Relish, 11.1 z-score; in the assay with GST-Aq-NF-kB, 10.3 z-score. In the assay with GST-Hu-p50, this sequence showed a binding signal of 6.45 z-score.

Take “CCGATTAACATCATAATTCCCCATGATGTTAATCGGGTCTTGATTCGCTTGACGCTGCTG”: the binding signal is 6.71 z-score with GST-Ap-NF-kB RHD; 8.63 z-score in assay [1]; 8.94 z-score in assay [2]; 6.68 z-score with GST-Co-NF-kB; 4.84 z-score with GST-Dm-Relish; 5.33 z-score with GST-Aq-NF-kB. This sequence also displayed a binding signal with GST-Hu-p50 of 6.35 z-score.

As for “CCGATTAACATCAAATAATACCCTGATGTTAATCGGGTCTTGATTCGCTTGACGCTGCTG”, the binding signal with GST-Ap-NF-kB RHD came to 3.69 z-score; in assay [1] it was 5.65 z-score; in assay [2], 5.61 z-score; with GST-Co-NF-kB, 1.91 z-score; in the assay with GST-Dm-Relish it was 3.33 z-score; in the assay with GST-Aq-NF-kB, 6.24 z-score. Besides, in the assay with GST-Hu-p50, the binding signal was determined as 4.35 z-score.

For “CCGATTAACATCAGGGGGACCCCTGATGTTAATCGGGTCTTGATTCGCTTGACGCTGCTG”, the binding signal came to 8.92 z-score with GST-Ap-NF-kB RHD; 5.39 z-score in assay [1]; 4.83 z-score in assay [2]; 4.63 z-score with GST-Co-NF-kB; 9.89 z-score in the assay with GST-Dm-Relish; 8.54 z-score with GST-Aq-NF-kB. For the same sequence, in the assay with GST-Hu-p50, the binding signal stood at 5.02 z-score.

Regarding “CCGATTAACATCAGGGGGAACTATGATGTTAATCGGGTCTTGATTCGCTTGACGCTGCTG”, the binding signal with GST-Ap-NF-kB RHD came out at 6.91 z-score; in assay [1], 5.64 z-score; in assay [2], 7.61 z-score; in the assay with GST-Co-NF-kB, 9.06 z-score; in the assay with GST-Dm-Relish it was 4.89 z-score; with GST-Aq-NF-kB, 4.97 z-score. The sequence also came in with a binding signal in the assay with GST-Hu-p50 of 5.9 z-score.

Turning to “CCGATTAACATCAAGGGGGTTTATGATGTTAATCGGGTCTTGATTCGCTTGACGCTGCTG”, the binding signal was found to be 7.31 z-score with GST-Ap-NF-kB RHD; 6.46 z-score in assay [1]; 7.73 z-score in assay [2]; 2.54 z-score in the assay with GST-Co-NF-kB; 8.75 z-score with GST-Dm-Relish; 6.24 z-score in the assay with GST-Aq-NF-kB. Further, the binding signal with GST-Hu-p50 was found to be 7.21 z-score.

With “CCGATTAACATCAGGATTCCCCATGATGTTAATCGGGTCTTGATTCGCTTGACGCTGCTG”, the binding signal with GST-Ap-NF-kB RHD amounted to 9.56 z-score; in assay [1], 9.44 z-score; in assay [2], 8.33 z-score; with GST-Co-NF-kB, 6.71 z-score; with GST-Dm-Relish, 8.76 z-score; in the assay with GST-Aq-NF-kB, 6.46 z-score. For the same sequence, the binding signal in the assay with GST-Hu-p50 worked out at 5.89 z-score.

Take “CCGATTAACATCAACATTTCCCCTGATGTTAATCGGGTCTTGATTCGCTTGACGCTGCTG”: the binding signal turned out to be 6.31 z-score in the assay with GST-Ap-NF-kB RHD; 8.45 z-score in assay [1]; 11.6 z-score in assay [2]; 8.45 z-score with GST-Co-NF-kB; 3.46 z-score in the assay with GST-Dm-Relish; 5.86 z-score with GST-Aq-NF-kB. Also, in the assay with GST-Hu-p50, the binding signal turned out to be 6.35 z-score.

Consider “CCGATTAACATCAGGGGGAGTAATGATGTTAATCGGGTCTTGATTCGCTTGACGCTGCTG”, for which the binding signal with GST-Ap-NF-kB RHD was 5.68 z-score; in assay [1], 4.54 z-score; in assay [2] it was 5.56 z-score; with GST-Co-NF-kB it was 6.83 z-score; with GST-Dm-Relish, 3.45 z-score; with GST-Aq-NF-kB, 4.18 z-score. Further, in the assay with GST-Hu-p50, the binding signal turned out to be 5.72 z-score.

As for “CCGATTAACATCAGGGGGAATCATGATGTTAATCGGGTCTTGATTCGCTTGACGCTGCTG”, the binding signal in the assay with GST-Ap-NF-kB RHD was 8.02 z-score; in assay [1] it was 7.33 z-score; in assay [2] it was 8.26 z-score; with GST-Co-NF-kB, 8.51 z-score; with GST-Dm-Relish, 6.2 z-score; in the assay with GST-Aq-NF-kB, 5.7 z-score. In the assay with GST-Hu-p50, this sequence gave a binding signal of 6.66 z-score.

As for “CCGATTAACATCAGGGGATTACATGATGTTAATCGGGTCTTGATTCGCTTGACGCTGCTG”, the binding signal stood at 6.52 z-score in the assay with GST-Ap-NF-kB RHD; 6.73 z-score in assay [1]; 8.01 z-score in assay [2]; 3.12 z-score with GST-Co-NF-kB; 8 z-score with GST-Dm-Relish; 5.64 z-score in the assay with GST-Aq-NF-kB. The same sequence registered a binding signal with GST-Hu-p50 of 5.79 z-score.
